Our source for the max response values is PubChem BioAssay (NCATS).

“And” between values parts separate entries of the source, which are not always exact repeats. Identical values can stand only once. Results filed as inconclusive are left out. A number with no mark means an inactive call. Calls follow the shape of the dose curve; as a rule, active = well fitted cell-killing curve with a large enough effect in the repeat runs; inconclusive = weak or mixed curves; inactive = flat fitted curve, though single readings scatter. Numbered stars: 1 amine (or outer) side, 2 acyl side, 3 side chain; on linkers, the order of the positions; unused ones are H or OH. Bridge positions count the residues as written; N and C are the ends. Square brackets hold non-standard residues; d marks the D form. Peptide text beside a SMILES is read from it. I, II: the chains in the order shown. Actinocin(9to1) = Cc1c2oc3c(C)ccc(C(=O)[*:1])c3nc-2c(C(=O)[*:2])c(N)c1=O; NMeV = CN[C@H](C(=O)O)C(C)C; Sar = CNCC(=O)O
% is scaled to controls: 0 for no effect and ±100 for the full control effect.

The nature of the experiment: qHTS assay for small molecule agonists of the antioxidant response element (ARE) signaling pathway measured by Nrf2-dependant transcriptional activity - cell viability counter screen (AID 720653). The note with it: ARE-bla HepG2 viability, CellTiter-Glo ATP luminescence, 16 h; hits give low values. The source says:
National Center for Advancing Translational Sciences [NCATS] NIH Chemical Genomics Center [NCGC] U.S. Environmental Protection Agency [EPA] National Institutes of Environmental Health Sciences [NIEHS] National Toxicology Program [NTP] Assay Overview: Oxidative stress has been implicated in the pathogenesis of a variety of diseases ranging from cancer to neurodegeneration. The antioxidant response element (ARE) signaling pathway plays an important role in the amelioration of oxidative stress. The CellSensor ARE-bla HepG2 cell line (Invitrogen) can be used for analyzing the Nrf2/antioxidant response signaling pathway. Nrf2 (NF-E2-related factor 2) and Nrf1 are transcription factors that bind to AREs and activate these genes. The CellSensor ARE-bla HepG2 cell line contains a beta-lactamase reporter gene under control of the Antioxidant Response Element (ARE) stably integrated into HepG2 cells. The activation of the report gene under culture conditions can be detected by fluorescence intensity. The cytotoxicity of the compounds against the ARE-bla HepG2 cell line was quantified by measuring the intracellular ATP content.
Assay Protocol Summary: ARE-bla HepG2 cells were dispensed at 2,000 cells/5 ul/well in 1536-well black wall/clear bottom plates using a Multidrop Combi (ThermoFisher Scientific, Waltham, MA) dispenser. After the assay plates were incubated at 37C/5% CO2 for 5 hrs, 23 nL of compounds dissolved in DMSO, positive controls or DMSO only was transferred to the assay plate by a pintool work station (Kalypsys, San Diego, CA). The plates were incubated at 37C/5% CO2 for 16 hrs. After 1 uL of LiveBLAzer B/G FRET substrate was added using a Flying Reagent Dispenser (FRD) (Aurora Discovery, San Diego, CA), the assay plates were incubated at room temperature for 2 hrs. The fluorescence intensity was measured by an Envision (PerkinElmer, Shelton, CT) plate reader. Cell viability using CellTiter Glo viability assay (Promega, Madison, WI) was also measured by adding 4 ul/well of CellTiter-Glo reagent into the same assay plate using a FRD. After 30 min incubation at room temperature, the luminescence intensity in the plates was measured using a ViewLux (PerkinElmer) plate reader.
Consider `CC(=O)O[C@]1(C(C)=O)CC[C@H]2[C@@H]3C[C@H](C)C4=CC(=O)CC[C@]4(C)[C@H]3CC[C@@]21C`, for which the max response was -14.4% and -14.9%. `COC1=CC(=O)C[C@@H](C)[C@]12Oc1c(Cl)c(OC)cc(OC)c1C2=O`: the max response is 2.34%.

Turning to `Oc1c(I)cc(Cl)c2cccnc12`, the max response is -8.01%. `CC(C)(Oc1ccc(Cl)cc1)C(=O)O`: the max response was 10.5%. Take `CC(=O)Oc1ccc(C(c2ccc(OC(C)=O)cc2)c2ccccn2)cc1`: the max response is 4.78%.

As to `CC/C(=C(/CC)c1ccc(O)cc1)c1ccc(O)cc1`, the max response is 6.27% and -6.2%.

As to `CC(O)(P(=O)(O)O)P(=O)(O)O`, the max response was -6.37%.

For the molecule `O=C1OC(c2ccc(O)cc2)(c2ccc(O)cc2)c2ccccc21`, the max response was 4.44% and -20.6%. Take `Cc1c2oc3c(C)ccc(C(=O)N[C@@H]4C(=O)N[C@H](C(C)C)C(=O)N5CCC[C@H]5C(=O)N(C)CC(=O)N(C)[C@@H](C(C)C)C(=O)O[C@@H]4C)c3nc-2c(C(=O)N[C@@H]2C(=O)N[C@H](C(C)C)C(=O)N3CCC[C@H]3C(=O)N(C)CC(=O)N(C)[C@@H](C(C)C)C(=O)O[C@@H]2C)c(N)c1=O` (I: T[dV]P[Sar][NMeV] / II: T[dV]P[Sar][NMeV]; ester I:1-I:C, II:1-II:C; linker I:N-II:N via Actinocin(9to1)): the max response is -29.7% and -9.89%.

As for `Cc1cc(=O)n(-c2ccccc2)n1C`, the max response was -4.23%. For `C=C(CC)C(=O)c1ccc(OCC(=O)O)c(Cl)c1Cl`, the max response is 6.68%.

`C=CCc1ccc(O)c(OC)c1`: the max response was -2.21% and -7.34%. On to `NC(=NCCCCCCN=C(N)/N=C(\N)Nc1ccc(Cl)cc1)/N=C(\N)Nc1ccc(Cl)cc1`, for which the max response is -4.14%. With `CCCCCCc1ccc(O)cc1O`, the max response was -0.701% and 2.74%.

With `CC(O)C(=O)O` (stereo not drawn), the max response is -3.07%.

In the case of `O=c1ccc2ccccc2o1`, the max response is 0.83% and -14.1% and -0.794%.

In the case of `O=C(O)CCCCC(=O)O`, the max response was 6.35%.

Consider `C[C@H]1C[C@H]2[C@@H]3CCC4=CC(=O)C=C[C@]4(C)[C@@]3(Cl)[C@@H](O)C[C@]2(C)[C@@]1(O)C(=O)CO`, for which the max response is -20.4%. Take `Nc1ccc(C(=O)O)cc1`: the max response is 2.28%.

Take `C[C@]12CC[C@@H]3c4ccc(O)cc4CC[C@H]3[C@@H]1CC[C@@H]2O`: the max response was -2.14%. In the case of `CN(C)/N=N/c1nc[nH]c1C(N)=O`, the max response is -9.97%. With `Oc1ccc(O)cc1`, the max response is -23.3%. Take `CN(C)C(=S)SC(=S)N(C)C`: the max response is 4.33%.
